RAM network inh: inhibitors of the yeast RAM network, primary screen, dse1pr::URA3 reporter, 5-FOA selection; S. cerevisiae dse1pr::URA3 reporter, 5-FOA growth OD615, 2 d; analog-sensitive cbk1-as2 kinase mutant strain; inhibition, % at 50 µM; 1.8% of 190,000 active;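 active = inhibition above a set limit, 3 SD over mean compound inhibition, cut at about 8.4% in these data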;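 also: 0% = DMSO-only wells with no growth and 100% = 10 µM 1-NA-PP1 full growth; inhibition rescues growth on 5-FOA so higher OD means more RAM inhibition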
Lmaj promast: Leishmania major promastigote growth inhibition, primary screen; Leishmania major promastigotes, resazurin fluorescence viability; inhibition, % at 10 µM; 9% of 200,000 active; AID 1063, 2008; in the data active = inhibition above about 50%;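 also: promastigotes grown with compound for 44 hours at 28 °C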
CHOP inh: inhibitors of CHOP promoter induction, primary screen, cell-based, unfolded protein response, luciferase reporter; CHO-K1 CHOP-promoter luciferase, tunicamycin-induced, 15-18 h; inhibition, % at 10 µM; 3.8% of 220,000 active;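 active = compounds that reduced the stress-induced luciferase reporter signal by more than about 70% of percent inhibition, limit read from the data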;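 also: 0% = tunicamycin plus vehicle and 100% = wells without tunicamycin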
WT yeast gro inh: growth inhibition of WT strain, primary screen, mitochondrial fusion inhibitor project, WT and mutant strains, chemical genetic; 2.1% of 190,000 active; AID 1362, 2008; inhibition, % at 10 µM; mitochondrial fusion phenotypic screen; in the data active = inhibition above about 58%; tested in S. cerevisiae
Active calls of the source: *; / = no result shown. An excerpt weighted towards active compounds, which were near 13% of everything screened.

SMILES	RAM network inh	Lmaj promast	CHOP inh	WT yeast gro inh
Cc1cccc(N2CCN(C(=S)Nc3ccc4nc(N5CCN(C)CC5)cc(C)c4c3)CC2)c1C	-1	101*	105*	27
FC(F)(F)c1nnc2ccc(Sc3ccccn3)nn12	1	-7	3	-2
O=S(=O)(Nc1cccc(-c2nnco2)c1)c1ccc(F)cc1F	/	/	-4	/
CCOC(=O)c1cc(CC)sc1NC(=O)c1cc(OCC)c(OCC)c(OCC)c1	10*	7	16	-12
CN(CC(O)COC(c1ccccc1)c1ccccc1)C1CCCCC1 (centres undefined)	-1	19	32	13
CCOC(=O)c1[nH]c2ccc(OC)cc2c1NC(=S)N1CCN(c2ccccc2)CC1	4	77*	-16	1
COCCn1c(SCC(=O)Nc2cccc(C(=O)OC)c2)nc2ccccc2c1=O	8.8*	2	-16	3
COc1ccc(S(N)(=O)=O)cc1C(=O)N1CCCC1	2	-6	1	17
O=C(Nc1nc(-c2ccc3c(c2)OCCO3)cs1)C1CCCC1	0	29	5	26
COCCN1C=C(C(=O)OC)C(c2cc(Br)c(OC)c(OC)c2)C(C(=O)OC)=C1	0	100*	-7	2
CCOP(=O)(c1ccccc1)c1nc(-c2ccccc2C)oc1NCc1ccccc1 (centres undefined)	/	/	42	/
O=C(NC1(C(F)(F)F)NC(=O)N(CC2CCCCC2)C1=O)c1ccco1 (centres undefined)	0	7	29	11
NC(=O)CCC(NS(=O)(=O)c1ccc(Cl)cc1)C(=O)NCc1ccccc1 (centres undefined)	0	-5	-12	-3
O=C(CSc1nc2ccccc2o1)Nc1nc2ccc(Br)cc2s1	2	0	93*	20
CCOC(=O)c1[nH]c2ccc(Br)cc2c1NC(=O)CCN1CCCC(C)(C)C1	0	4	17	-6
O=C(O)c1ccc(NC2=C/C(=N/S(=O)(=O)c3ccccc3)c3ccccc3C2=O)cc1	5	100*	103*	48
CC1CCc2nc(NC(=O)CN3CCN(Cc4ccc5c(c4)OCO5)CC3)sc2C1 (centres undefined)	1	99*	82*	17
CC1Sc2n(c3ccccc3[n+]2C)N=C1c1ccccc1 (centres undefined)	4	99*	-6	3
CC1(C(=O)N(Cc2ccccc2)Cc2ccccc2)CC1(Br)Br (centres undefined)	8.8*	6	55	83*
COC(=O)C1=C(C)N(C)C(C)=C(C(=O)OC)C1c1ccc(Cl)cc1	3	-3	72*	7
CSc1ccccc1NC(=O)c1cc2ncc(Br)cn2n1	6	7	-31	5
CC(=O)/C(=N\Nc1ccccc1)Sc1cccc2cccnc12	5	-5	15	24
CCc1ccc(NC(=O)C(C)OC(=O)c2cccc(S(=O)(=O)N3CCc4ccccc4C3)c2)cc1 (centres undefined)	6	89*	28	0
CC1CCCN(c2ccc(C(=O)NCc3ccc4c(c3)OCO4)cc2[N+](=O)[O-])C1 (centres undefined)	8.5*	2	14	34
O=C(Nc1ccccc1)NC1CCCCC1	0	2	-18	4
SMILES	RAM network inh	Lmaj promast	CHOP inh	WT yeast gro inh
O=C(COc1cccnc1[N+](=O)[O-])NCc1ccco1	1	-2	8	-15
NCCS(=O)O	/	/	18	/
CC(C)CCN1CCN(CC#Cc2ccccc2)CC1CCO (centres undefined)	1	80*	22	-2
CC(=O)N1N=C(c2ccccc2)OC1c1ccc([N+](=O)[O-])s1 (centres undefined)	-2	100*	7	-8
c1ccc(C2CC(c3ccccc3)n3c(nc4ccccc43)N2)cc1 (centres undefined)	2	13	-11	7
COCCn1c(SCC(=O)Nc2cccc(C)c2)nnc1C(C)C	2	91*	48	11
O=S(=O)(c1ccc(-c2csc(Nc3ccc(F)cc3)n2)cc1)N1CCCC1	3	64*	90*	29
CN(C)C(=O)N(CCCN1CCOCC1)Cc1cccc2ccccc12	/	/	1	/
O=C(O)/C=C/C(=O)Nc1ccc(N2CCOCC2)nc1N1CCOCC1	/	/	9	/
CC(C)(C)c1ccc(-c2noc(CCC(=O)NCC3CCCO3)n2)cc1 (centres undefined)	0	7	90*	-6
CCN1CCCC1CNC(=O)CSCc1nc(-c2ccccc2C)oc1C (centres undefined)	0	99*	35	-2
CC1=C(C(=O)OCc2ccccc2)C(/C=C/c2ccccc2)N2C(=O)CCSC2=N1 (centres undefined)	4	75*	33	33
CC(=O)C1=C(O)C(=O)N(c2ccc(C)cc2)C1c1ccc([N+](=O)[O-])cc1 (centres undefined)	1	-2	19	-15
COc1cc(C(=O)OCC(=O)Nc2ccc(C(C)=O)cc2)ccc1OCC(=O)N1CCOCC1	2	66*	-4	-1
COC(=O)c1c(-c2cccc3ccccc23)csc1NC(=O)Cc1ccc(OC)c(OC)c1	6	28	73*	33
Cc1cc(Oc2ccc(=O)[nH]n2)nc(Cl)n1	/	/	-13	/
CC(C)C(NC(=O)C12CC3CC(CC(C3)C1)C2)C(=O)N/N=C/C1=C(N2CCOCC2)C(=C\c2ccc([N+](=O)[O-])cc2)/CC1 (centres undefined)	3	97*	33	-8
Nc1cc(=O)[nH]c(SCc2ccc(Cl)cc2)n1	1	69*	16	-1
COc1ccc(-c2nn(-c3ccccc3)cc2/C=N/Nc2cccc(C(=O)O)c2)cc1	3	-3	11	-1
Cc1ccc(OCc2ccc(C(=O)NCc3cccnc3)cc2)cc1C	-1	11	41	6
O=C(O)c1ccccc1Cc1nc2cc(Cl)ccc2c(=O)[nH]1	8.6*	-5	7	-5
CCSc1nnc2nc3[nH]c4c(C)cccc4c3nn12	4	42	-74	0
Cc1ccc(C(=O)c2ccccc2C(=O)OCC(=O)NCC2CCCO2)cc1 (centres undefined)	-1	1	-5	-13
S=c1nc(-c2csc3c2CCCC3)[nH][nH]1	0	13	-10	34
C1=Nc2c(Nc3ccccc3)ncnc2Oc2ccccc21	4	7	17	-5
SMILES	RAM network inh	Lmaj promast	CHOP inh	WT yeast gro inh
Cc1ccc(-c2csc(NC(=O)CSc3nc4ccccc4[nH]3)n2)cc1	9.8*	10	56	-9
COc1ccc(-c2cc(-c3ccc(C)cc3)nc(SCc3nnc(-c4ccccc4)o3)c2C#N)cc1OC	6	21	-2	-21
Cc1cc(NCCCN2CCOCC2)n2nc(C)c(-c3ccc(F)cc3)c2n1	0	91*	36	21
NC(=S)N/N=C/c1ccc(-c2ccc(Cl)c(Cl)c2)o1	3	96*	47	69*
O=C(/C=C/c1ccco1)NC(=S)Nc1ccc(O)c(-c2nc3ccccc3s2)c1	7	-6	26	-32
CC(OC(=O)c1ccc2c(=O)n3c(nc2c1)CCCCC3)C(=O)Nc1ccc(F)cc1Cl (centres undefined)	0	56*	65	18
CN(C)c1ccc(NC(=O)Nc2cccc3ccccc23)cc1	1	-6	86*	-19
O=C(NCC1OCCc2ccccc21)c1ccc(NC(=O)c2ccc(Cl)cc2Cl)cc1 (centres undefined)	3	-11	98*	-6
Cc1cc(C)nc(/N=C(\N)N(Cc2ccccc2)Cc2ccccc2)n1	1	90*	11	23
O=C(CN1C(=O)c2ccccc2C1=O)NNC1=NS(=O)(=O)c2ccccc21	0	61*	15	-26

Screening data (PubChem)
